Compound activity from PubChem BioAssay.
GBA mod – human lysosomal glucosylceramidase modulation; Potency, µM; hit rate 1.1% among 48,000; purified enzyme, resorufin glucoside fluorescence (screen aimed at inhibitors), 20 min; P04062; in the data active means potency below about 15 µM; inconclusive means mostly about 16 µM to 33 µM;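 further: the screen sought inhibitors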
Target sequence (P04062 whole entry, looked up): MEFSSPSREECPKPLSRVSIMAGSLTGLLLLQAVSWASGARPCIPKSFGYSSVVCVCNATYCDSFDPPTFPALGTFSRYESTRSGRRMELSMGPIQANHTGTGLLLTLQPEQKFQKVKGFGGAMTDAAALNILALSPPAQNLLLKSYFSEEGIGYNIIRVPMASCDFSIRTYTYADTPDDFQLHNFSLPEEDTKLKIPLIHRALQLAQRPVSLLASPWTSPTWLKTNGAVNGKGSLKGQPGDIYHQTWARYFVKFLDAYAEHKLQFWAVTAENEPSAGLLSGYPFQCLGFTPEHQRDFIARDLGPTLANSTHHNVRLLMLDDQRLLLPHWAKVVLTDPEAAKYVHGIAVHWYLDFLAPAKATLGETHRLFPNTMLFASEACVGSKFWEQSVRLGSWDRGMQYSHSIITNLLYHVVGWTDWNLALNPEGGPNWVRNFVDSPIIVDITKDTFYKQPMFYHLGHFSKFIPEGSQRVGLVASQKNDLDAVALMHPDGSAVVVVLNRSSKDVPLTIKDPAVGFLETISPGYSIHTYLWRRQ
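Compounds titrated against 0.2 nM normal enzyme, 30 uM resorufin beta-D-glucopyranoside substrate, citrate/phosphate buffer with taurocholate and tween-20, pH 5.9. Reaction ran 20 min at room temperature; fluorescence (Ex 548/Em 600) gave AC50.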
PK Bst – alters activity of Bacillus stearothermophilus pyruvate kinase. purified pyruvate kinase, luminescence ATP production; ribose 5-phosphate activator present at AC10. Potency, µM. hit rate 1.2% among 51,000. AID 361; in the data active means potency below about 11 µM; inconclusive means mostly about 12 µM to 25 µM;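 the screen sought inhibitors and activators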
FLuc inh – blocks Photinus pyralis firefly luciferase activity. P08659. purified firefly luciferase, luminescence, 8 min. Potency, µM (highest dose often 57.1 µM), most hits filed as inhibitors. hit rate 2.2% among 72,000; active means well fitted inhibition curve with a large enough effect; inconclusive means small, poorly fitted or top-dose-only effect; further: nearly all actives have a fitted effect of over 40% in size
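Titration-based qHTS; buffer 50 mM imidazole pH 7.2, 50 mM KCl, 7 mM MgCl2, 10 uM ATP, 0.01% Tween 20, 0.05% BSA; luciferase/luciferin detector mix added after compound; 8 min, ambient; luminescence.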
Large screens that a line does not name were inactive. Rows were chosen to be rich in hits. Some 3.4% of all compounds tested hit in one or more screens of this group.

CCNc1nc(-c2ccc(Cl)cc2)cs1	PK Bst 10, FLuc inh 13µM
Cn1c(=O)c2c(nc(CN3CCN(c4ccccc4)CC3)n2Cc2ccccc2Cl)n(C)c1=O	none
COc1ccc(CNc2ccnc(-c3cccnc3)n2)c(OC)c1	none (no result: GBA mod, PK Bst)
O=c1c2ccccc2c2ccccc2c(=O)n1-c1cc2c3ccccc3ccc2c2ccccc12	none (no result: GBA mod, PK Bst)
COc1ccc(C(=O)N2CCC3(CCCN(Cc4ccccc4OC)C3)CC2)cc1	none (no result: GBA mod, PK Bst)
COCCn1c(=O)c(-c2ccccc2)nc2cnc(N(C)C)nc21	none (no result: GBA mod, PK Bst)
CSC(N)=NCCC[C@@H](N)C(=O)O	none (no result: GBA mod, PK Bst)
Cc1cc(C)nc(N2CCCC(C(=O)NCCc3ccccc3F)C2)n1 (configuration not stated)	PK Bst 3.2
COCCn1c(=O)c(-c2cccs2)nc2cnc(OCc3ccccc3)nc21	none (no result: GBA mod, PK Bst)
COc1ccc(O)c(C(=O)CC(=O)c2ccccc2)c1	FLuc inh 20µM (no result: GBA mod, PK Bst)
O=c1cc(-c2ccccc2O)oc2c(O)c(O)ccc12	none (no result: GBA mod, PK Bst)
CN=c1scc(C)n1/N=C/c1ccc2c(c1)OCO2	PK Bst 3.2, FLuc inh 4µM
CCCCOc1cc(C[C@@H]2CNC(=O)N2)ccc1OC	none (no result: GBA mod, PK Bst)
COCC(=O)N1CCC[C@@]2(CCN(Cc3nccs3)C2)C1	none (no result: GBA mod, PK Bst)
COc1cc2nc(N(C)CCCNC(=O)[C@@H]3CCCO3)nc(N)c2cc1OC	none (no result: GBA mod, PK Bst)
N=c1n(CCN2CCOCC2)c2ccccc2n1CC(=O)c1ccc(Cl)c(Cl)c1	PK Bst 3.1 (no result: GBA mod)
CN(C)c1ccc(-c2nc(NCCc3cnc[nH]3)c3ccccc3n2)cc1	FLuc inh 0.79µM (no result: GBA mod, PK Bst)
CC1CN(C(c2cccs2)c2sc3ncnn3c2O)CC(C)O1 (configuration not stated)	none (no result: GBA mod, PK Bst)
O=C1CN(C(=O)c2ccco2)C(c2ccc(F)cc2)c2cc(Cl)ccc2N1 (configuration not stated)	none
C[C@H](O/N=C1/[C@H]2O[C@@H]2[C@@H](O)[C@H]2[C@H]1CCn1c(=O)n(-c3ccccc3)c(=O)n12)c1cn([C@H]2COC[C@H]2O)nn1	none (no result: GBA mod, PK Bst)
Cc1c(CC(C)(C)C(=O)O)n(Cc2ccc(Cl)cc2)c2ccc(F)cc12	none (no result: GBA mod, PK Bst)
COc1ccc2[nH]cc(CCNc3nc(-c4ccc(N(C)C)cc4)nc4ccccc34)c2c1	FLuc inh 0.63µM (no result: GBA mod, PK Bst)
O=C(COC(=O)c1ccco1)Nc1ccc2c(c1)OCCO2	PK Bst inconclusive, FLuc inh 10µM
CCOc1cc(C)nc(N2CCCC(C(=O)NCc3ccccc3F)C2)n1 (configuration not stated)	none
COCCn1c(=O)c(-c2cccc(C#N)c2)nc2cnc(Oc3ccc(OC)cc3)nc21	none (no result: GBA mod, PK Bst)
Cc1ccc(OCCn2c(=O)cnc3ccccc32)cc1	none
Cc1ccccc1N=C1NC(=O)CS1	none
COc1ccc(C2CC(C(F)(F)F)n3nc(CO)c(Cl)c3N2)cc1OC (configuration not stated)	GBA mod 5.9
CCOC(=O)CC1=CC(C)(CC(=O)OCC)C(C#N)(C#N)C(N)=C1C#N (configuration not stated)	GBA mod 4.8
COc1ccc(-c2ccc3c(n2)CCCN3C[C@H](O)CN2CCCc3nc(-c4ccc(Br)cc4)ccc32)cc1	none (no result: GBA mod, PK Bst)
O=C(NCC1CCCO1)c1ccccc1-c1nc(-c2ccc(Cl)cc2)no1 (configuration not stated)	PK Bst 10, FLuc inh inconclusive
O=C(Nc1ccncc1)Nc1ccccn1	none (no result: PK Bst)
Cc1ccc(Cl)cc1N1CCN(C(=O)CN2C(=O)c3cccc4cccc2c34)CC1	PK Bst 5.3
Cc1cc(N=Cc2c(O)n(-c3ccc4c(c3)OCO4)c(=O)c3ccccc23)ccn1	GBA mod 11
CC1=C(CC[C@H](C)CO)O[C@@H]2C[C@@H]3[C@H]4CC[C@H]5C[C@@H](O)CC[C@]5(C)[C@@H]4CC(=O)[C@@]3(C)[C@@H]12	none (no result: GBA mod, PK Bst)
CCOc1ccc(C(=O)Nc2c(C(N)=O)oc3ccccc23)cc1	PK Bst 4, FLuc inh inconclusive
CCc1nnc2c3cnn(-c4ccc(C)c(C)c4)c3ncn12	GBA mod 0.21
COc1cc([C@H](O)C(=O)O)ccc1O	none (no result: GBA mod, PK Bst)
COc1ccccc1-c1nc(NCCc2cnc[nH]2)c2ccccc2n1	none (no result: GBA mod, PK Bst)
Cc1nnc(NC(=O)c2ccccc2Br)s1	GBA mod 3.9
O=C(Nc1nsc(-c2ccccc2)n1)c1cccs1	PK Bst 7.8, FLuc inh 5µM
Nc1nc(=O)c2[nH]cnc2n1O	none (no result: GBA mod, PK Bst)
O=C(NCc1ccccn1)c1cc(-c2ccccc2)on1	none
CCOc1ccc(NC(=O)c2ccncc2)cc1	none (no result: PK Bst)
Cc1cccc(N(CC(=O)NCc2ccccc2)C(=O)Cn2nnc(-c3ccc(C)o3)n2)c1	none
CC1CCC/C(=C\Nc2ccccc2C(=O)O)C1=O (configuration not stated)	none
O=c1cc(-c2ccccc2O)oc2ccc3ccccc3c12	FLuc inh 0.5µM (no result: GBA mod, PK Bst)
CCn1c(-c2c[nH]c3ccccc23)n[nH]c1=S	GBA mod 11 (no result: PK Bst)
O=C1C[C@@H](O)[C@@H](O)[C@@H]2[C@H]3C(=O)N(c4ccc(F)cc4F)C(=O)[C@@H]3CC[C@@H]12	none (no result: GBA mod, PK Bst)
COc1ccccc1-c1nc(NCc2ccccc2)c2ccccc2n1	none (no result: GBA mod, PK Bst)
CC(C)CN1CC[C@@]2(CCCN(S(=O)(=O)c3ccccc3)C2)C1	none (no result: GBA mod, PK Bst)
N[C@@H](CSS(=O)(=O)O)C(=O)O	none (no result: GBA mod, PK Bst)
CC1=C[N+](=O)c2ccccc2[N+]1=O	none (no result: GBA mod, PK Bst)
N#CCCn1c(=O)c(-c2ccccc2)nc2cnc(N3CCOCC3)nc21	none (no result: GBA mod, PK Bst)
Cc1nnc(NC(=O)c2c(F)c(F)c(F)c(F)c2F)s1	GBA mod inconclusive
COc1ccc(NC(=O)Nc2cc(C)ccc2OC)cc1	none
NCC(=O)Nc1ccccc1	none (no result: GBA mod, PK Bst)
O=C(c1cccc(F)c1)N1CCC[C@@]2(CCN(Cc3nccs3)C2)C1	none (no result: GBA mod, PK Bst)
CCOc1ccc(NC(=O)c2nn(C)cc2Br)cc1	PK Bst inconclusive, FLuc inh 10µM (no result: GBA mod)
CCCSc1nnc2n(Cc3ccccc3)c(=O)c3c4c(sc3n12)CCC4	none (no result: GBA mod)
CCCCN1CCc2c([nH]c3c(C)cccc23)C1=O	GBA mod 9.8
Cc1nnc(C)n1/N=C/c1ccc2c(c1)OCCO2	none
O=C(O)c1ccc(COc2ccccc2Cl)cc1	none
COc1ccc(CSc2nc(C)cc(=O)[nH]2)cc1	none (no result: GBA mod, PK Bst)
O=c1c(-c2cccs2)nc2cnc(Oc3ccccc3)nc2n1C1CC1	none (no result: GBA mod, PK Bst)
OC[C@H]1O[C@H](n2cnc3c(NC4CCCC4)nc(Cl)nc32)[C@@H](O)[C@@H]1O	none (no result: GBA mod, PK Bst)
COc1cccc(C(=O)Nc2ccc(-c3nnc(-c4ccco4)o3)cc2)c1	none (no result: GBA mod)
Cc1noc(C)c1S(=O)(=O)Nc1ccc(C(=O)NC2CCCCC2)cc1	GBA mod 4.1
CCNc1ncc2nc(-c3cn(C)c4ccccc34)c(=O)n(Cc3cccc(OC)c3)c2n1	none (no result: GBA mod, PK Bst)
COc1ccc(NC(=O)c2ccc(NS(=O)(=O)c3c(C)noc3C)cc2)cc1OC	GBA mod 0.29
CN=c1scc(C)n1/N=C/c1ccc(O)cc1	PK Bst 6.8, FLuc inh 13µM (no result: GBA mod)
Cc1c(C(=O)OC(C)CCN(C)C)oc2ccccc12 (configuration not stated)	none
CCn1c(=S)sc2c(=O)n(-c3ccccc3)c(SC)nc21	none
Cc1ccc2c(CC(=O)Nc3ccc(N4CCN(C)CC4)cc3C)coc2c1	FLuc inh 6.3µM (no result: GBA mod)
NC(Cc1ccccc1)=NCC(=O)O	none (no result: GBA mod, PK Bst)
O=C(Nc1ccccc1)N1CC2(CCN(S(=O)(=O)c3ccccc3)CC2)C1	none (no result: GBA mod, PK Bst)
COc1ccccc1NC(=O)c1ccc(NS(=O)(=O)c2c(C)noc2C)cc1	none
O=C(c1cccc(F)c1)N1CCC[C@@]2(CCN(Cc3ccccc3)C2)C1	none (no result: GBA mod, PK Bst)
CCCOc1ccc(-c2nnc(-c3ccco3)o2)cc1	PK Bst 3.4, FLuc inh 10µM
Cc1cccc(NC(=O)Cn2nnc(-c3cccs3)n2)c1C	none
CC1CCC/C(=C\Nc2ccc3c(c2)OCO3)C1=O (configuration not stated)	FLuc inh 10µM
COc1ccc(CNC(=O)c2ccc(NS(=O)(=O)c3c(C)noc3C)cc2)cc1	GBA mod inconclusive
